From PubChem BioAssay
An excerpt weighted towards active compounds, which were near 5.5% of everything screened.
Giardia kill = kills Giardia lamblia. Giardia lamblia trophozoite viability. AID 540267. 0.15% of 340,000 active. activity change, % at 7.66 µM, hits read low; in the data active = activity change below about -80%; inconclusive = between about -30% and that limit;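 also: parasites exposed to compound for two days anaerobically before the ATP read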
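Trophozoites 100 cells/well + cpd; 48 hrs, 37 deg C, anaerobic. ATPLite 1-Step added, 15-30 min RT, luminescence read (ATP-based viability).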
ELG1 DNA repair = ELG1-dependent DNA repair inhibition; AID 504467; Potency, µM (top dose mostly 46.1 µM), for inactives: at the highest dose activity change, negative = inhibition, actives largely listed as inhibitors; 2.3% of 330,000 active; HEK293T ELG1-luciferase reporter, luminescence, 16 h; DNA damage induced by 5-fluorouridine; also: potency is read from the fitted curve at half-maximal effect; nearly all actives have a fitted effect of over 55% in size
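Cells (2,000 per well) received 5-fluorouridine plus test compound or DMSO and were incubated 16 hr at 37 °C, 5% CO2. Luciferase activity was read by luminescence 30 min after ONE-Glo addition; signal suppression marked inhibition of damage-induced ELG1 function.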
Sfp PPTase inh = Sfp phosphopantetheinyl transferase inhibition; 3.5% of 310,000 active; Potency, µM, inactives show largest response in the series, negative = inhibition, usual class: inhibitors; Biochemical Sfp PPTase activity, qHTS;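 also: the enzyme is Sfp with the accession as filed and its product quenches rhodamine fluorescence; potency is read from the fitted curve at half-maximal effect; 0% = enzyme reaction without inhibitor and -100% = no enzyme wells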
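Fluorescence-quenching assay with 15 nM Sfp, 5 uM rhodamine-CoA and 12.5 uM BHQ-2-labelled ybbR peptide in pH 7.6 Hepes/MgCl2 buffer. Enzyme was pre-incubated with compound for 15 min at room temperature. Rate was taken from the 30-min fluorescence change (525/598 nm).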
FBPA coupling cs = counter-screen for Giardia aldolase inhibitors: coupling enzyme system. coupling enzyme system counterscreen, AmpLite Red fluorescence. activity change, negative = inhibition, % at 58.2 µM, hits read low. 0.67% of 290,000 active. AID 2472; in the data active = activity change below about -30%
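Activity here indicates interference with the coupling reaction, not aldolase inhibition. Compounds at 57.5 uM final met coupling enzymes for 10 min at RT; substrate and AmpLite Red detection followed, with a 525/598 nm fluorescence read after 20 min.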
* marks the source's active call; other numbers are inactive results; ? = inconclusive; / = not tested or not shown; ! = repeats disagree. Unless noted, calls follow the shape of the dose curve; as a rule, active = well fitted curve in the direction sought with a large enough effect; inconclusive = small, poorly fitted or top-dose-only effect, or another doubt; inactive = no such curve, though single readings can be large; an effect the other way counts as inactive or inconclusive. Unless noted, % is scaled to controls: 0 for no effect and ±100 for the full control effect.

SMILES	Giardia kill	ELG1 DNA repair	Sfp PPTase inh	FBPA coupling cs
COc1c(N)c2ccccc2[nH]c1=O	10.0	?	12.6µM*	-0.5
COc1ccc(C)cc1NC(=O)c1nnn(Cc2cc(C)ccc2C)c1N	22.1	25.5%	17.4%	-6.6
O=C1OC(NC(=O)c2ccccc2)C(n2cc(CO)nn2)=C1Cl (stereo not given)	8.4	16.2%	3.98µM*	-0.6
C=CCC[C@H](Cc1ccc(F)cc1)C(=O)OC[C@@H](NC(=O)[C@@H](CC=C)CC(=O)N(CCO)Cc1ccccc1)C(C)(C)C	3.7	?	/	/
CCC(=O)NC(Nc1sc2c(c1C(=O)OC)CCC2)C(Cl)(Cl)Cl (stereo not given)	-5.8	?	20µM*	-5.8
CC1CCN(c2[nH]c(=S)c(C#N)c3c2CCCC3)CC1	3.2	-20.3%	31.6µM*	-16.1
COc1cc(-c2nc3ccccn3c2/N=C/c2ccc(F)cc2)ccc1O	2.8	26.6%	50.1µM*	-1.6
O=C(Nc1ccc(N2CCOCC2)cc1N1CCOCC1)c1ccc([N+](=O)[O-])cc1	-2.3	1.1%	20.0%	2.2
COCCN(C(=O)c1csnn1)C(C(=O)NC1CCCC1)c1ccccc1F (stereo not given)	-7.1	-0.3%	22.5%	-0.2
Cc1ccccc1-c1nnn(Cc2cccc(S(=O)(=O)N3CCOCC3)c2)n1	6.7	-23.3%	/	/
c1ccc(CN2CCN(CCCNc3ccc4nnc(-c5ccccc5)n4n3)CC2)cc1	-2.9	18.4µM*	-4.9%	0.6
CN1CCc2cccc3c2C1Cc1ccc(O)c(O)c1-3 (stereo not given)	-2.5	-18.3%	56.2µM*!	-6.4
COc1ccc(C2CC(c3ccc(Cl)cc3)=NN2c2ccc(S(N)(=O)=O)cc2)cc1 (stereo not given)	-7.6	-0.2%	/	/
COc1ccc(S(=O)(=O)N2CCOCC2)cc1NC(=O)CSc1nnc2c(n1)[nH]c1ccccc12	11.4	23.1µM*	9.5%	0.9
O=C(NCCOc1ccccc1)c1ccccc1Cl	8.9	?	9.7%	-6.2
CN(C)CCN(C(=O)c1cccc2ccccc12)c1nc2cc3c(cc2s1)OCO3	-5.0	?	79.4µM*	0.6
CC1CCN(C(=S)c2ccccc2O)CC1	-13.8	?	28.2µM*	2.6
CC(=O)c1c(C)[nH]c(C(=O)N2CCN(c3ccc(F)cc3)CC2)c1C	11.1	-8.2%	-7.8%	1.2
c1ccc(Nc2ncncc2-c2ccc3c(c2)OCO3)cc1	/	/	2.1%	1.9
S=c1nc(C2COc3ccccc3O2)[nH][nH]1 (stereo not given)	20.7	-2.6%	22.4µM*	4.4
C=CCNC(=S)/C(=C(\[O-])c1ccc(Cl)cc1)[n+]1ccccc1	27.4	-4.0%	8.91µM*	1.7
COc1ccccc1N=c1sc2ccccc2n1C	19.7	12.3%	56.2µM*	-14.0
Cc1nnsc1S(=O)c1ccc(Br)cc1 (stereo not given)	-19.1	?	-3.7%	5.2
O=C(NCc1ccco1)Nc1ccc2nsnc2c1	-3.7	21.6%	?	-37.6*
O=C(CSc1nnc(-c2ccccc2)c(-c2ccccc2)n1)NCc1ccco1	0.1	23.1µM*	?	8.0
SMILES	Giardia kill	ELG1 DNA repair	Sfp PPTase inh	FBPA coupling cs
O=C1N[C@@H](c2ccccc2)COC(=O)[C@@H](Cc2ccc(F)cc2)C/C=C\C[C@@H]1CC(=O)N(CCO)Cc1ccccc1	-17.4	20.6µM*	/	/
O=C1C2=C(S[C@@H]3O[C@H](CO)[C@@H](O)[C@H](O)[C@H]3O2)C(=O)c2ccccc21	/	/	?	-39.8*
CC(=O)Nc1ccc(N/C=C/C(=O)C(C)(C)C)cc1	-26.3	27.1%	9.3%	-29.2
O=C1NNC(c2ccccc2)=N/C1=C\c1ccco1	-18.5	-18.9%	35.5µM*	-2.7
Cc1ccc(S(=O)(=O)N2CCC(C(=O)OCC(=O)N3CCCC(C)C3)CC2)cc1C (stereo not given)	-8.3	1.8%	/	/
COc1ccc(CCC(=O)Nc2cc(S(=O)(=O)N3CCOCC3)ccc2OC(C)C)cc1	-4.3	0.1%	/	/
COc1cc(OC)cc(-c2ncc3ccccn23)c1	9.2	-4.4%	-11.1%	-0.3
Cc1cccn2c(=O)c3cc(C(=O)NCCc4ccccc4)c(=N)n(Cc4ccco4)c3nc12	-12.1	14.6µM*	31.6µM*	-0.6
